Seven compounds from PubChem BioAssay (EPA / NIEHS) can be followed below.

Where “and” joins values, the source holds several entries; their conditions need not be identical. Equal entries are not always repeated. Calls of active or inactive are those of the source. The calls were made as follows: active = hit-call score of the fitted dose curve at least 0.9, where 1 is the maximum; inactive = score below 0.9.

Read-out in experiment [1]: Thrombomodulin, THBD (gene 7056)
Description: BSK_3C_Thrombomodulin: BioMAP Diversity Plus: 3C Assay for Thrombomodulin Biomarker Activity (AID 2283029). Particulars: primary human endothelial cells (HUVEC); actives raise or lower the signal. The method in brief:
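HUVEC, 3C conditions; compound 24 h; thrombomodulin by ELISA; bidirectional curve fit vs DMSO baseline; parallel SRB total-protein staining for cytotoxicity.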

Read-out in experiment [2]: Urokinase-type plasminogen activator receptor (uPAR), PLAUR (gene 5329)
The experiment in a line: BSK_4H_uPAR: BioMAP Diversity Plus: 4H Assay for Urokinase-type plasminogen activator receptor (uPAR) Biomarker Activity (AID 2283030). The following applies: primary human endothelial cells (HUVEC); actives raise or lower the signal. The method in brief:
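HUVEC, 24 h post-dose; uPAR by ELISA; bidirectional fit vs DMSO baseline.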

Read-out in experiment [3]: Human Leukocyte Antigen - DR isotype (HLADR), HLA-DRA (gene 3122)
Description: BSK_BE3C_HLADR: BioMAP Diversity Plus: BE3C Assay for Human Leukocyte Antigen - DR isotype (HLADR) Biomarker Activity (AID 2283032). The following applies: primary human bronchial epithelial cells; actives raise or lower the signal. In short, it runs like this: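 Primary human bronchial epithelial cells (BE3C); 24 h chemical exposure; HLA-DR by ELISA; bidirectional curve fit vs DMSO baseline.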

Read-out in experiment [4]: Interferon-gamma inducible Protein 10 (IP10), CXCL10 (gene 3627)
Description: BSK_BE3C_IP10: BioMAP Diversity Plus: BE3C Assay for Interferon-gamma inducible Protein 10 (IP10) Biomarker Activity (AID 2283034). Particulars: primary human bronchial epithelial cells; actives raise or lower the signal. In short, it runs like this:
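ELISA readout of IP-10 in BE3C system: primary human bronchial epithelial cells, 24 h post-dosing; bidirectional curve fit vs DMSO baseline.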

Read-out in experiment [5]: Monokine induced gamma interferon (MIG), CXCL9 (gene 4283)
Description: BSK_BE3C_MIG: BioMAP Diversity Plus: BE3C Assay for Monokine induced gamma interferon (MIG) Biomarker Activity (AID 2283035).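 As to outcome: MIG protein measured by ELISA in BE3C cultures after 24 h of dosing.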 Particulars: primary human bronchial epithelial cells; actives raise or lower the signal. In short, it runs like this:
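Dose cells (human primary bronchial epithelial), incubate 24 h, quantify MIG by ELISA, then fit concentration–response in both directions relative to DMSO control.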

Read-out in experiment [6]: Plasminogen activator inhibitor-1 (PAI1), SERPINE1 (gene 5054)
Description: BSK_BE3C_PAI1: BioMAP Diversity Plus: BE3C Assay for Plasminogen activator inhibitor-1 (PAI1) Biomarker Activity (AID 2283037). Particulars: primary human bronchial epithelial cells; actives raise or lower the signal. In short, it runs like this: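 ELISA read-out of PAI-1 from human bronchial epithelial primary cells, 24 h post-dosing; bidirectional curve fit vs DMSO baseline, gain or loss of signal scored.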

Read-out in experiment [7]: urokinase plasminogen activator (uPA), PLAU (gene 5328)
Description: BSK_BE3C_uPA: BioMAP Diversity Plus: BE3C Assay for urokinase plasminogen activator (uPA) Biomarker Activity (AID 2283038).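 As to outcome: uPA protein level quantified by ELISA in cell cultures; uPA read one day after compound addition.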 The following applies: primary human bronchial epithelial cells; actives raise or lower the signal. In short, it runs like this:
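ELISA read-out of uPA in human lung primary bronchial epithelial cultures, 24 h post-dosing. Gain or loss of signal fitted bidirectionally relative to DMSO baseline; cytotoxicity checked in parallel cultures via SRB total protein stain.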

Read-out in experiment [8]: Interleukin-6 (IL6), IL6 (gene 3569)
The experiment in a line: BSK_CASM3C_IL6: BioMAP Diversity Plus: CASM3C Assay for Interleukin-6 (IL6) Biomarker Activity for (AID 2283040). Particulars: primary human coronary artery smooth muscle cells; actives raise or lower the signal.

Read-out in experiment [9]: Tissue plasminogen activator (tPA), PLAT (gene 5327)
Description: BSK_BE3C_tPA: BioMAP Diversity Plus: BE3C Assay for Tissue plasminogen activator (tPA) Biomarker Activity (AID 2283041).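 As to outcome: tPA level quantified by ELISA one day after compound addition.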 Particulars: primary human bronchial epithelial cells; actives raise or lower the signal. The method in brief:
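ELISA read-out of tPA on human primary bronchial epithelial cells, 24 h post-dosing; bidirectional fit vs DMSO negative control/baseline.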

Read-out in experiment [10]: Interleukin-8 (IL8), CXCL8 (gene 3576)
The experiment in a line: BSK_CASM3C_IL8: BioMAP Diversity Plus: CASM3C Assay for Interleukin-8 (IL8) Biomarker Activity (AID 2283042).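 Also: IL-8 protein level quantified by ELISA.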 The following applies: primary human coronary artery smooth muscle cells; actives raise or lower the signal.

Read-out in experiment [11]: Human Leukocyte Antigen - DR isotype (HLADR), HLA-DRA (gene 3122)
Description: BSK_CASM3C_HLADR: BioMAP Diversity Plus: CASM3C Assay for Human Leukocyte Antigen - DR isotype (HLADR) Biomarker Activity (AID 2283043).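 Also: cell-surface HLA-DR protein level quantified by ELISA.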 Particulars: primary human coronary artery smooth muscle cells; actives raise or lower the signal.

Read-out in experiment [12]: Macrophage colony-stimulating factor (MCSF), CSF1 (gene 1435)
Description: BSK_CASM3C_MCSF: BioMAP Diversity Plus: CASM3C Assay for Macrophage colony-stimulating factor (MCSF) Biomarker Activity (AID 2283044).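 Also: M-CSF protein amount quantified by ELISA after 24 h exposure.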 Particulars: primary human coronary artery smooth muscle cells; actives raise or lower the signal.

Read-out in experiment [13]: Low-density lipoprotein receptor (LDLR), LDLR (gene 3949)
The experiment in a line: BSK_CASM3C_LDLR: BioMAP Diversity Plus: CASM3C Assay for Low-density lipoprotein receptor (LDLR) Biomarker Activity (AID 2283045).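 Also: LDLR protein level on the cell surface quantified by ELISA.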 The following applies: primary human coronary artery smooth muscle cells; actives raise or lower the signal.

Read-out in experiment [14]: Monocyte Chemoattractant Protein-1 (MCP1), CCL2 (gene 6347)
Description: BSK_CASM3C_MCP1: BioMAP Diversity Plus: CASM3C Assay for Monocyte Chemoattractant Protein-1 (MCP1) Biomarker Activity (AID 2283046).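 Also: MCP-1 level quantified by ELISA 24 h after dosing.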 The following applies: primary human coronary artery smooth muscle cells; actives raise or lower the signal.

Experiment [15] can be described thus: BSK_CASM3C_Proliferation: Cell Proliferation Assessment in the BioMAP Diversity Plus: CASM3C Assay (AID 2283047).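 Also: sulforhodamine B total protein stain as relative cell number at 560 nm; sub-confluent cells exposed 48 h before staining; fitted both ways against DMSO so gain or loss of cell number.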 The following applies: primary human coronary artery smooth muscle cells.
Read-out in experiment [16]: Monokine induced gamma interferon (MIG), CXCL9 (gene 4283)
The experiment in a line: BSK_CASM3C_MIG: BioMAP Diversity Plus: CASM3C Assay for Monokine induced gamma interferon (MIG) Biomarker Activity (AID 2283048).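 Also: MIG protein level measured by ELISA.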 The following applies: primary human coronary artery smooth muscle cells; actives raise or lower the signal.

Read-out in experiment [17]: Thrombomodulin, THBD (gene 7056)
Description: BSK_CASM3C_Thrombomodulin: BioMAP Diversity Plus: CASM3C Assay for Thrombomodulin Biomarker Activity (AID 2283051).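 Also: thrombomodulin protein level measured by ELISA 24 h after dosing.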 The following applies: primary human coronary artery smooth muscle cells; actives raise or lower the signal.

Read-out in experiment [18]: Tissue Factor, F3 (gene 2152)
Description: BSK_CASM3C_TissueFactor: BioMAP Diversity Plus: CASM3C Assay for Tissue Factor Biomarker Activity (AID 2283052).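 Also: cell surface tissue factor protein level read by ELISA.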 Particulars: primary human coronary artery smooth muscle cells; actives raise or lower the signal.

Read-out in experiment [19]: Urokinase-type plasminogen activator receptor (uPAR), PLAUR (gene 5329)
Description: BSK_CASM3C_uPAR: BioMAP Diversity Plus: CASM3C Assay for Urokinase-type plasminogen activator receptor (uPAR) Biomarker Activity (AID 2283054).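 Also: cell-surface uPAR protein level quantified by ELISA.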 Particulars: primary human coronary artery smooth muscle cells; actives raise or lower the signal.

Read-out in experiment [20]: Collagen III, COL3A1 (gene 1281)
Description: BSK_hDFCGF_CollagenIII: BioMAP Diversity Plus: hDFCGF Assay for Collagen III Biomarker Activity (AID 2283056). Particulars: primary human foreskin fibroblasts; actives raise or lower the signal. The method in brief:
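hDFCGF primary human dermal fibroblasts; 24 h chemical exposure; collagen III by ELISA; bidirectional curve fit vs DMSO baseline (gain or loss of signal).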

For the compound `Cc1cccnc1`, the outcome in experiment [1], in experiment [2], in experiment [3], in experiment [4], in [5] and in experiment [6] was inactive. Besides, the result in experiment [7], in experiment [8], in experiment [9], in [10], in experiment [11] and in [12] was inactive. The outcome in experiment [13], in [14], in experiment [15], in [16], in experiment [17] and in experiment [18] was inactive. The outcome in experiment [19] and in experiment [20] was inactive.
In general, AC50 refers to the concentration at which the activity in the assay is half-maximal. Take `CCCCCCCCCCC1CO1` (stereo not given): the result in [1], in experiment [5], in experiment [6], in experiment [7], in experiment [8] and in experiment [9] was inactive. Moreover, the result in [10], in experiment [11], in experiment [12], in experiment [13], in [15] and in experiment [16] was inactive. Moreover, in experiment [17], the result was inactive. In addition, the AC50 in [2] is 30.1 µM (active); in [3] it was 31.2 µM (active); in experiment [4], 30.6 µM (active); in [14] it was 6.3 µM (active); in experiment [18], 30.2 µM (active); in [19], 34.3 µM (active). In addition, the AC50 in experiment [20] is 20 µM (active).
With `CN(C)CCC(c1ccc(Cl)cc1)c1ccccn1` (stereo not given), the outcome in experiment [1], in [2], in experiment [3], in experiment [4], in [5] and in [6] was inactive. Further, the outcome in [7], in experiment [8], in experiment [9], in experiment [10], in experiment [11] and in experiment [12] was inactive. The outcome in experiment [13], in experiment [14], in experiment [15], in [16], in experiment [17] and in experiment [18] was inactive. Also, the outcome in [19] and in [20] was inactive.
For `CN(C)c1ccc(C(c2ccccc2)c2ccc(N(C)C)cc2)cc1`, the result in [1], in experiment [2], in experiment [3], in [5], in [7] and in [10] was inactive. Also, the outcome in experiment [11], in experiment [12], in [13], in experiment [14], in experiment [16] and in experiment [19] was inactive. Also, the AC50 in [4] was 10.7 µM (active); in experiment [6], 10.9 µM (active); in experiment [8], 9.64 µM (active); in experiment [9] it was 6.47 µM (active); in experiment [15], 9.42 µM (active); in experiment [17] it was 1.26 µM (active). Also, the AC50 in experiment [18] was 7.33 µM (active); in experiment [20] it was 10.7 µM (active).
With `CCCCCCCCCCCCCCCCCC[N+](C)(C)C`, the AC50 in [1] was 2.9 µM (active); in experiment [3] it was 2.52 µM (active); in [4] it was 2.69 µM (active); in experiment [5] it was 3.82 µM (active); in experiment [7] it was 7.3 µM (active); in experiment [8] it was 8.51 µM (active). Also, the AC50 in experiment [9] was 1.32 µM (active); in experiment [10] it was 9.19 µM (active); in [11], 3.33 µM (active); in [12] it was 3.45 µM (active); in experiment [14], 3.5 µM (active); in [15], 2.09 µM (active). Moreover, the AC50 in experiment [16] is 9.22 µM (active); in experiment [18], 3.27 µM (active); in experiment [19], 6.31 µM (active). The outcome in experiment [2], in experiment [6], in experiment [13], in experiment [17] and in experiment [20] was inactive.
Regarding `CN(C)Cc1cc(C(C)(C)C)c(O)c(C(C)(C)C)c1`, the outcome in experiment [1], in experiment [2], in [3], in [4], in [5] and in experiment [6] was inactive. For the same compound, the outcome in [7], in experiment [8], in [9], in experiment [10], in [11] and in experiment [12] was inactive. Besides, the result in experiment [13], in experiment [14], in [15], in experiment [16], in experiment [17] and in [18] was inactive. In addition, in experiment [19], the result was inactive. In addition, the AC50 in experiment [20] is 26.9 µM (active) and 20 µM (active).
In the case of `Cc1cc(-n2nc3ccc(Cl)cc3n2)c(O)c(C(C)(C)C)c1`, the result in [1], in [3], in [4], in [5], in [6] and in [7] was inactive. For the same compound, the result in experiment [8], in experiment [9], in [10], in experiment [11], in [12] and in experiment [13] was inactive. The outcome in experiment [14], in experiment [15], in [16], in experiment [17], in experiment [18] and in experiment [19] was inactive. Moreover, the result in experiment [20] was inactive. Besides, the AC50 in [2] was 1.37 µM (active).
